Here are results for 36 sequences from the OligoGym collection.
Further: reference of the scale not given here.

One assay has as its target HCK. The assay can be described thus: pooled miR-30 sensor sort-seq; sequence = guide strand. Particulars: shRNA.
TTCTTCTCCAGCTTGAGGGATT: the sensor-assay potency score (higher = more potent) was -0.963.
The same measure, in the same setting: then TTTAGTGGTCTCGCTATCCCGG, with -0.689; and TCGTTGTCCTCAATGACCCGGG, with -0.328; and TTTGAGAATGTATTGCCTCCGA, with -0.315.
On to TTCCTCTAGGACCACCATCTGG, for which the sensor-assay potency score (higher = more potent) was -1.25.
On the same count and under the same terms, the figure for TAGTGGTCTCGCTATCCCGGAT is -0.53.
Sequence TTCCCTTCCAAATCACAGCTGT returned a sensor-assay potency score (higher = more potent) of 0.224.
Sequence TTGTTGTAGGTGGCCATCCAGA came in with a sensor-assay potency score (higher = more potent) of -1.38.
In turn, TTGGTGTGCTTGTTGTAGGTGG yielded a sensor-assay potency score (higher = more potent) of -0.387.
For TGATGTTGTAGAGCTCCTCTGG, the sensor-assay potency score (higher = more potent) was -0.148.
The sequence TTTGACCAGCTTGTCATGCTGC returned a sensor-assay potency score (higher = more potent) of 0.268.
The same measure, in the same setting: the figure for TTAGTGGTCTCGCTATCCCGGA is -1.31.

The target in a further assay is HCST. The assay is described as above. Particulars: shRNA.
Regarding TTGATGTAGACTTTGCCATCTT, the sensor-assay potency score (higher = more potent) is -0.308.
In the case of ATGAGCAGCGATGCCACCGCAT, the sensor-assay potency score (higher = more potent) was -1.5.
Consider AACAAGAGCCTGAAGTGCCAGG, for which the sensor-assay potency score (higher = more potent) was -0.933.
On the same count and under the same terms, the figure for AGACTTTGCCATCTTCTTGGGC is -0.803.
On the same count and under the same terms, then TGTAGACTTTGCCATCTTCTTG, with -1.11.
In turn, TCTCTCTCCTGGAGTCGTCTGA registered a sensor-assay potency score (higher = more potent) of -1.08.
Consider TAGACTTTGCCATCTTCTTGGG, for which the sensor-assay potency score (higher = more potent) was -0.36.
Consider TAGACTTTGCCATCTTGGGCGG, for which the sensor-assay potency score (higher = more potent) was -0.81.
The same measure, in the same setting: then TCTCTCCTGGAGTCGTCTGAGC, with -1.45; and TGTTGATGTAGACTTTGCCATC, with -1.89.
Still for that read-out and setting: the figure for TTGCCATCTTCTTGGGCGGGGC is -1.23; for TTTGCCATCTTCTTGGGCGGGG it is 0.0264.

The target of a further assay is HDGF. The assay is described as above. Conditions: shRNA.
For TTTCTCTCTGTCCTCTCAGTGG, the sensor-assay potency score (higher = more potent) was -1.16.
Sequence TAAGGGAAGAGGTCTTTGGGGC showed a sensor-assay potency score (higher = more potent) of -0.718.
Still for that read-out and setting: then TCTGGGAGGACTGATAGCCGGA, with -0.805; and TAGAACTGAAATCATCTACGGT, with -0.169.
TTTCTCGTTCTTCTCCTTGGCT yielded a sensor-assay potency score (higher = more potent) of -0.305.
On the same count and under the same terms, the figure for TTCTCAGAGCTAAACTTCCAAA is -1.28.
On to TCAGGCATCTCGTCAATCCGGG, for which the sensor-assay potency score (higher = more potent) is -0.426.
The same measure, in the same setting: then TTCTTTTCCACCTCCATAGGAA, with -0.534; and TTCCCTTCCTCGTCGCTGCTGC, with -0.283; and TCTGGTGACAACACTGAGGGGG, with 0.602.
On the same count and under the same terms, the figure for TTCTCGTTCTTCTCCTTGGCTG is -0.535; for TTCCACACAGCTCTTTTTCTGG it is -0.811.
